# Tau ThT inhib = qHTS for Inhibitors of Tau Fibril Formation, Thioflavin T Binding; recombinant tau K18 P301L, heparin-induced fibrillization, ThT fluorescence; Microtubule-associated protein tau (Homo sapiens), P10636; Potency, µM (doses to about 57.4 µM), without a hit: at the highest dose activity, negative = inhibition, actives largely listed as inhibitors; AID 1460, 2008; 2.1% of 270,000 active; also: nearly all actives have a fitted effect of over 55% in size
# Target sequence (P10636 561-689 P618L limits assumed): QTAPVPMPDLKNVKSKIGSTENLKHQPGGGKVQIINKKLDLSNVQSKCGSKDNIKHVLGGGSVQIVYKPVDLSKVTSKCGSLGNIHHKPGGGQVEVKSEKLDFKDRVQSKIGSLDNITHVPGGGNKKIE
#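 Tau K18 P301L fragment (15 uM unlabeled plus 0.24 uM Alexa 594-labeled) in 100 mM sodium acetate pH 7 with compound, fibrillization induced by 20 uM heparin for 6 hr at 37 C. Thioflavin T (30 uM) added, fluorescence read after 1 hr (ex 450, em 510 nm).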
# Sfp PPTase inh = qHTS Assay for Inhibitors of Bacillus subtilis Sfp phosphopantetheinyl transferase (PPTase). AID 1490, 2009. Biochemical Sfp PPTase activity, qHTS. 3.5% of 310,000 active. Potency, µM, for the others: largest response in the series, negative = inhibition, hits mostly inhibitors. 4'-phosphopantetheinyl transferase ffp (Bacillus subtilis), Q9F4F7;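 also: the enzyme is Sfp with the accession as filed and its product quenches rhodamine fluorescence; 0% = enzyme reaction without inhibitor and -100% = no enzyme wells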
#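 Fluorescence-quenching assay with 15 nM Sfp, 5 uM rhodamine-CoA and 12.5 uM BHQ-2-labelled ybbR peptide in pH 7.6 Hepes/MgCl2 buffer. Enzyme was pre-incubated with compound for 15 min at room temperature. Rate was taken from the 30-min fluorescence change (525/598 nm).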
# Tau FP inhib = qHTS for Inhibitors of Tau Fibril Formation, Fluorescence Polarization | Microtubule-associated protein tau (Homo sapiens), P10636 | K18 P301L tau heparin fibrillization, Alexa594 FP, 6 h | Potency, µM (highest dose often 57.7 µM), for inactives: top-dose activity, negative = inhibition, most hits filed as inhibitors | 0.39% of 280,000 active | AID 1468, 2008; also: nearly all actives have a fitted effect of over 55% in size
#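 Quantitative HTS format: compounds meet 15 uM recombinant K18 P301L tau and Alexa 594-tau tracer in 100 mM sodium acetate pH 7; 20 uM heparin triggers fibrillization at 37 C over 6 hr; FP gives the signal.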
# Tau fluor counter = Counterscreen qHTS for Inhibitors of Tau Fibril Formation, Fluorescence Polarization; Potency, µM (titrated, usually from 57.7 µM), without a hit: top-dose activity change, negative = decrease; tau K18 P301L Alexa594 fluorescence, heparin fibrillization; 0.93% of 280,000 active; also: nearly all actives have a fitted effect of over 55% in size
#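 Human tau K18 P301L (15 uM unlabeled, 0.24 uM Alexa 594-labeled) in 100 mM sodium acetate pH 7 with 20 uM heparin, 6 hr at 37 C. ThT 30 uM added, 1 hr ambient; Alexa 594 FP and total fluorescence read at 555/632 nm.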
# VDR inh = Inhibitors of the vitamin D receptor (VDR): qHTS. VDR-SRC2-3 peptide fluorescence polarization, 2 h. 0.93% of 400,000 active. AID 504847, 2011. Potency, µM, for inactives: max response, negative = inhibition, hits mostly inhibitors
# Target sequence (P11473 whole entry, looked up): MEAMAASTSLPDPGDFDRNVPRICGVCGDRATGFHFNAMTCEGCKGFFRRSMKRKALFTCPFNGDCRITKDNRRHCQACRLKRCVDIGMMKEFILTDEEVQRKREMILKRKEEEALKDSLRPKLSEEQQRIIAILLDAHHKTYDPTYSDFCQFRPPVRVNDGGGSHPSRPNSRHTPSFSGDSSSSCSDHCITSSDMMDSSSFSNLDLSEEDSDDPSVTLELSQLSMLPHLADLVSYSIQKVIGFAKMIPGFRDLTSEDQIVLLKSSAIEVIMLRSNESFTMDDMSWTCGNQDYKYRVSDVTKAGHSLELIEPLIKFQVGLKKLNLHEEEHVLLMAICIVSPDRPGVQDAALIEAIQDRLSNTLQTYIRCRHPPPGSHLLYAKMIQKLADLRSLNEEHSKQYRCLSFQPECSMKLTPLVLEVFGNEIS
#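 Compounds are added to VDR with labelled SRC2-3 coactivator peptide and held 2 h at room temperature. Inhibition of the VDR–peptide interaction is then read as a change in fluorescence polarization.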
# PLK1 PBD block = qHTS for Inhibitors of PLK1-PDB (polo-like kinase 1 - polo-box domain): Primary Screen; Serine/threonine-protein kinase PLK1 (Homo sapiens), P53350; Plk1 PBD binding of FITC phosphopeptide, fluorescence polarization; Potency, µM, without a hit: max response, negative = inhibition, usual class: inhibitors; 2.8% of 360,000 active; also: series mostly up to about 57 µM; nearly all actives have a fitted effect of over 65% in size
# * = called active by the depositor; ? = inconclusive; / = no result shown; [ ] = another dose, or the depositor's remark. Only some compounds are listed: those with a hit (about 6% of all), similar ones and a draw of the others. Calls follow the shape of the dose curve; as a rule, active = well fitted curve in the direction sought with a large enough effect; inconclusive = small, poorly fitted or top-dose-only effect, or another doubt; inactive = no such curve, though single readings can be large; an effect the other way counts as inactive or inconclusive. Unless noted, % is scaled to controls: 0 for no effect and ±100 for the full control effect; potency is read from the fitted curve at half-maximal effect.
SMILES,Tau ThT inhib,Sfp PPTase inh,Tau FP inhib,Tau fluor counter,VDR inh,PLK1 PBD block
NC(=O)c1cc2c3ccccc3ccn2c1-c1ccccc1,14µM*,-23%,?,14µM*[quencher],?,?
Cc1cc(C)cc(NC(=S)NCc2ccc3[nH]c4c(c3c2)CCCC4)c1,?,3%,?,10µM*[quencher],-3%,-10%
CCOC(=O)c1c(S(=O)(=O)N2CCCC(C(=O)NCc3ccccc3OC)C2)c(C)n(C)c1C (centres undefined),-2%,/,-11%,-10%,26%,/
Cc1ccc(C)c(NC(=O)c2cnn(-c3cccc(F)c3)c2C2CCN(C(=O)OC(C)(C)C)CC2)c1,-15%,/,2%,-17%,5%,/
COCCNC(=O)CSc1nc2nn(-c3ccccc3)c(=O)c-2c2n1CCCCC2,-3%,5%,4%,5%,2%,24µM*
O=C(Nc1cccc(Cl)c1)c1cc(N=Nc2ccc([N+](=O)[O-])cc2Cl)ccc1O,0.89µM*,-24%,8.9µM*,1.1µM*[quencher],-13%,?
COc1ccc(CCN(C)CC(=O)Nc2cc(C)nc3ccccc23)cc1OC,-17%,79µM*,-5%,-17%,-2%,-2%
COc1ccc(C(O)(CCN2CCOCC2)c2ccccc2)cc1 (centres undefined),/,6%,/,/,5%,-2%
Cc1ccccc1CNC(=O)c1ccc2nc(SCc3ccc(F)cc3)n(C)c2c1,2%,/,-3%,-15%,-2%,/
CCN(CC)S(=O)(=O)N1CCC(C(=O)NC2CCCc3ccccc32)CC1 (centres undefined),11%,2%,12%,11%,6%,0%
S=c1[nH]nc(Nc2ccc(Cl)cc2)s1,-13%,?,1%,-12%,?,13µM*
Cc1ccc(CN(C(=O)c2ccc(C(C)(C)C)cc2)c2ccccn2)o1,-5%,/,3%,3%,-3%,/
O=C(CSc1ccc(-c2ccco2)nn1)N1CCCCC1,?,?,3%,-18%,-20%,-8%
COc1ccc(NC(=O)c2ccc(-c3nc(CSc4ccccc4)c(C)o3)cc2)cc1OC,?,/,2%,?,2%,/
CN(C)c1ccc(-c2cncnc2NCCN2CCOCC2)cc1,/,79µM*,/,/,40µM*,/
O=C1NN(c2ccc(F)cc2)C(=O)/C1=C/c1cccs1,?,10%,-6%,-23%,?,-28%
Cc1ccc(-n2c(SCC(=O)c3c(N)n(C)c(=O)n(C)c3=O)nc3sc4c(c3c2=O)CCCC4)c(C)c1,-3%,56µM*,?,-8%,-3%,-1%
Cc1ccc(-n2c(O)c(C=Nc3ccccc3-c3n[nH]c(=S)[nH]c3=O)c3ccccc3c2=O)cc1C,7%,-4%,4%,0%,-1%,30µM*
COc1cc(SC)ccc1C(=O)NCCOc1c(C)cc(C)cc1C,16µM*,50µM*,-6%,-20%,4%,-7%
Cc1ccc(CNC(=O)CCS(=O)(=O)c2cccc3nsnc23)cc1,-6%,8%,-2%,1%,-2%,-13%
Cc1cc(C)c2c(CC(=O)Nc3ccc(S(=O)(=O)N4CCCCC4)cc3)coc2c1,12%,/,?,?,15%,/
CCOc1cccc(=O)c2c(C)n(C)c(C)c12,16µM*,-12%,-14%,-15%,13%,-15%
CC(=O)Nc1c(C)nn(-c2ccccc2)c1N1CCC(C(=O)NCc2cccc(F)c2)CC1,0%,/,-11%,-1%,8%,/
CNC(=O)Nc1cccc(-c2cc(-c3c(Cl)cccc3Cl)no2)c1,-2%,5%,22µM*,?,-4%,-9%
N#Cc1ccc(C(=O)Nc2ccccc2-c2nc3ccccc3s2)c(F)c1,-2%,/,-14%,-7%,15%,/
SMILES,Tau ThT inhib,Sfp PPTase inh,Tau FP inhib,Tau fluor counter,VDR inh,PLK1 PBD block
O=C(NC1CCCC1)C(C1CC1)n1c(-c2ccccn2)nc2ccccc21 (centres undefined),/,/,/,/,/,3%
Cc1c(Nc2cc(Cl)c3nonc3c2[N+](=O)[O-])c(=O)n(-c2ccccc2)n1C,4µM*,?,?,10µM*[quencher],?,1.2µM*
O=C1CCCC(=NCc2ccco2)C1,-3%,11%,-5%,-1%,-11%,-9%
CCOC(=O)/C=C/C(=O)OCC(=O)Nc1ccc(Cl)cc1Cl,?,-4%,2%,5%,?,?
O=C(c1csnn1)N1CCC2(CC1)CCN(C(c1ccccc1)c1ccccc1)CC2,/,4%,/,/,-19%,/
C/C(=N\NC(=O)c1cc2ccccc2cc1O)c1ccc2c(c1)OCO2,7.1µM*,-11%,1%,?,-8%,-8%
CC(=O)c1cc(CN2CCC(N3CCC(C(=O)N4CCCC4)CC3)CC2)cs1,?,22µM*,5%[2.34 µM],-54%,9%,-4%
COc1ccc2ccccc2c1C1CC(=O)N2CN(C3CCCCC3)CSC2=C1C#N (centres undefined),28µM*,13µM*,?,-23%,89µM*,13µM*
Cc1ccc(C(=O)CSc2n[nH]c(C)n2)cc1,-9%,89µM*,-1%,-3%,?,30µM*
COc1ccc(NC(=O)Nc2sc3nc4n(c(=O)c3c2C)CCC(C)CC4)cc1OC (centres undefined),?,/,?,8.9µM*[quencher],0%,/
Cc1nc(CN2CCC(c3ccccc3)CC2)cc(=O)[nH]1,2%,19%,1%,6%,?,21µM*
Cc1c(Cl)cccc1NC(=O)Cn1c(=O)n(Cc2nc(-c3ccccc3)no2)c(=O)c2cc3c(cc21)OCO3,?,/,?,-5%,19%,/
S=c1[nH]nc(-c2ccco2)n1-c1ccccc1Cl,-8%,-7%,2%,-9%,-12%,-13%
Cc1c(C(=O)O)oc2ccc(S(=O)(=O)N3CC(C)CC(C)C3)cc12 (centres undefined),-5%,11%,6%,-4%,111%,-5%
O=C(O)c1ccc(Cl)c(NC(=S)NC(=O)c2ccccc2[N+](=O)[O-])c1,-8%,50µM*,4%,-3%,-19%,?

# Screening data (PubChem)
